Most compounds without a hit are left out; they make up all but 2.1% or so of the library.
GRP78 ERSR act: qHTS for Inducers of the Endoplasmic Reticulum Stress Response (ERSR) in Human Glioma: qHTS; U87-MG GRP78 promoter luciferase reporter, 16 h; Potency, µM, for inactives: at the highest dose activation, usual class: activators; hit rate 0.02% among 420,000; AID 602332, 2012; further: potency means the concentration at half of the fitted maximal effect; series mostly up to about 76 µM; % of control where 0% means no effect; nearly all actives have a fitted effect of over 35% in size
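Stably transfected U87-MG glioma cells carrying a GRP78-based luciferase sensor; 16 h compound incubation. Luminescence end-point read 10 min after Bright-Glo addition at room temperature.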
Nrf2 activator: qHTS of Nrf2 Activators; hit rate 0.31% among 410,000; AREc32 ARE-luciferase reporter (MCF7-derived line), luminescence, 24 h; Potency, µM (series often up to 46.1 µM), inactives show at the highest dose activation, usual class: activators; AID 624171, 2012; further: potency means the concentration at half of the fitted maximal effect; % of control where 0% means no effect; nearly all actives have a fitted effect of over 65% in size
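Reporter line AREc32 (ARE-Fluc), seeded overnight in OPTI-MEM with 5% FBS; compound pin-transferred, 24 hr at 37 deg C, 5% CO2; luminescent read-out.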
miR-21 reporter: qHTS Assay for Modulators of miRNAs and/orActivators of miR-21; HeLa miR-21 FLuc reporter, luciferase, 48 h; Potency, µM (highest dose often 38.3 µM), for the others: at the highest dose activity change, positive = activation, usual class: activators; 340,000 tested, under 10 active;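 further: % of control where 0% means no effect; miR-21 action dims this reporter so a rising signal means less miR-21 action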
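HeLa cells stably expressing CMV-driven firefly luciferase with a downstream miR-21 binding sequence, endogenously expressing miR-21, were treated with titrations (up to about 40uM final) for 48 hours at 37 degree Celsius. Luciferase luminescence was read after lysis.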
A549 tox: Nrf2 qHTS screen for inhibitors: counterscreen for cytotoxicity | A549 ARE-Fluc cells, CellTiter-Fluor viability, 18-24 h | Potency, µM (titrated, usually from 46 µM), for inactives: at the highest dose activity change, negative = cytotoxicity, actives largely listed as inhibitors | hit rate 0.16% among 390,000; further: potency means the concentration at half of the fitted maximal effect; on the % scale 0 is the no-effect control and ±100 the full control effect
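A549 ARE_Fluc cells in 5% FBS OPTI-MEM were exposed to compounds in concentration-response for 18-24 h at 37 deg C. Viability was read by CellTiter-Fluor fluorescence (Ex 405/Em 525) after 30 min, before the luciferase read.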
Nrf2 inh: Nrf2 qHTS screen for inhibitors | Potency, µM (highest dose often 46 µM), for the others: top-dose activity change, negative = inhibition, hits mostly inhibitors | A549 ARE-Fluc reporter, luciferase luminescence, 18-24 h | hit rate 2.1% among 360,000; further: potency means the concentration at half of the fitted maximal effect; on the % scale 0 is the no-effect control and ±100 the full control effect; nearly all actives have a fitted effect of over 60% in size
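Two sequential reads on A549 ARE_Fluc cells exposed to compound for 18-24 h: a CellTiter-Fluor fluorescence read for viability, then a luciferase luminescence read for Nrf2/ARE activity.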
TSG101-PTAP inh: qHTS Assay for Iinhibitors of HIV-1 Budding by Blocking the Interaction of PTAP/TSG101; Tumor susceptibility gene 101 protein (Homo sapiens), Q99816; Fluorescence polarization, FITC-PTAP peptide / Tsg101 binding; Potency, µM (series often up to 115 µM), for the others: at the top dose activity change, negative = inhibition, hits mostly inhibitors; 340,000 tested, under 10 active; active means well fitted inhibition curve with a large enough effect in the main read-out, with a control signal flat, not every such curve was filed as active; inconclusive means small, poorly fitted or top-dose-only effect, or effect the other way, or a change in a side signal; inactive means no such curve, though single readings can be large or run the other way; further: potency means the concentration at half of the fitted maximal effect; % of control where 0% means no effect
Target sequence (Q99816 whole entry, looked up): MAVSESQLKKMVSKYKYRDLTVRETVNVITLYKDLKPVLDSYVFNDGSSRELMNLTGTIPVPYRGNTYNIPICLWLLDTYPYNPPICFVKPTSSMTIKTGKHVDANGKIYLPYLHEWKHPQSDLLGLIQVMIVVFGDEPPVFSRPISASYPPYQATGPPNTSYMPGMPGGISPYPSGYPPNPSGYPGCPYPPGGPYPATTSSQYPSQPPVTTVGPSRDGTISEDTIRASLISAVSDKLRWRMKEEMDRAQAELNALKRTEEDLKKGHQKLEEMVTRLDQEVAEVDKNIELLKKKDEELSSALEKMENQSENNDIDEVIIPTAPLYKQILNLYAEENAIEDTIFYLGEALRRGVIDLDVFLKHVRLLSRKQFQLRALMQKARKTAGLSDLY
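FP read-out: FITC-PTAP peptide, 50 nM final, binding Tsg101 binding domain, 10 uM final; 20 min, r.t.; 10 mM HEPES pH 7.5, 0.15 M NaCl, 0.01% Tween 20, 3 mM EDTA, 0.1 mM TCEP.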
* marks the source's active call; other numbers are inactive results; ? = inconclusive; nt = not tested or not shown; [ ] = remark or other dose. Unless noted, the call rests on the fitted dose curve; in most records, active means well fitted curve in the direction sought with a large enough effect; inconclusive means small, poorly fitted or top-dose-only effect, or another doubt; inactive means no such curve, though single readings can be large; an effect the other way counts as inactive or inconclusive.

SMILES	GRP78 ERSR act	Nrf2 activator	miR-21 reporter	A549 tox	Nrf2 inh	TSG101-PTAP inh
CCCSS/C(CCO)=C(/C)N(C=O)Cc1cnc(C)nc1N	-11%	nt	nt	nt	nt	nt
NCCNc1ncnc2ccc(-c3ccc4c(c3)OCO4)cc12	nt	nt	nt	-22%	-16%	nt
COc1ccc(NC(=O)c2cccc(N3C(=O)C4C5C=CC(C6CC56)C4C3=O)c2)cc1 (configuration not stated)	-4%	0%	29%	-12%	21µM*	nt
Cc1cccc(NS(=O)(=O)c2ccc3c(c2)CCN3C(=O)CCC(=O)O)c1	-5%	0%	0%	5%	1%	-2%
COc1ccc(C(=O)Nc2ccc(-c3nc4cc(C)ccc4o3)c(O)c2)cc1	-4%	6%	-4%	-2%	?	nt
O=C(CCl)Nc1cc(SCC(O)CO)cc([N+](=O)[O-])c1 (configuration not stated)	-15%	-2%[9.22 µM]	?	6.5µM*	4.6µM*	-1%
OCC(O)COc1ccc(Cl)cc1 (configuration not stated)	-3%	nt	nt	nt	nt	nt
Cc1csc2c(=O)sc(NC(=O)c3ccco3)nc12	4%	?	-5%	-1%	-18%	0%
COCCC1CCCCN1Cc1nc(N2CCCC2)c2cc(OC)c(OC)cc2n1 (configuration not stated)	-1%	nt	nt	nt	nt	nt
N#CC1=C(NC=NCc2ccccc2)Oc2ccc3ccccc3c2C1c1ccccc1 (configuration not stated)	nt	nt	nt	-23%	18µM*	nt
COc1ccc(CN2CCN(C(=O)C3CCN(S(=O)(=O)c4cccs4)CC3)CC2)c(OC)c1OC	-5%	0%	4%	-4%	15µM*	0%
Cc1cc(NC(=O)COC(=O)c2cc([N+](=O)[O-])ccc2N2CCOCC2)ccc1Br	-1%	0%	nt	?	18µM*	-2%
CCC1CCCCN1C(=O)CSc1nc(-c2ccc(OC)cc2)cc(C(F)(F)F)n1 (configuration not stated)	-1%	0%	?	-6%	21µM*	nt
Cc1ccc(Sc2c(C#N)c(-c3ccccc3)nn2C)cc1	-1%	0%	7%	-28%[1.84 µM]	5.8µM*	-1%
Cc1ccc(NC(=O)COc2ncnc3ccccc23)cc1S(=O)(=O)N1CCOCC1	-3%	2%	2%	-1%	4%	-2%
Cc1cccc(-c2nnc(SCCC(=O)O)o2)c1	-11%	-4%	?	2%	1.5µM*	nt
Cc1ccc(C(=O)Nc2nnc(S(=O)(=O)N3CCCc4ccccc43)s2)cc1	-1%	9%	0%	11%	3%	nt
Cc1c(C(=O)N2CC3CCC2C3)sc2ncnc(NCCc3ccccn3)c12 (configuration not stated)	-5%	nt	nt	nt	nt	nt
CSc1cc2c(s1)c1cnn(Cc3cccc(N)c3)c(=O)c1n2C	nt	nt	nt	-2%	-10%	nt
CC(=O)c1c(C)[nH]c(C(=O)CSc2nnc(-c3ccccc3)o2)c1C	-6%	0%	-13%	-14%	21µM*	1%
Cc1ccc(N[S+](=O)([O-])c2cc3c(cc2CCc2ccccc2)NC(=O)CO3)cc1C	nt	nt	nt	-3%	-1%	nt
COc1cc(-c2nnc(NC(=O)CCS(=O)(=O)c3ccccc3)o2)cc(OC)c1OC	?	11µM*	nt	-26%	4%	-1%
O=C(Nc1ccccc1)C1=C[C@@H](c2ccc(Br)cc2)C[C@@H](OCc2ccc(CO)cc2)O1	-3%	7%	-7%	-11%	18µM*	nt
Cc1c(Cl)cccc1Nc1nc(NCCO)c2ccccc2n1	32µM*	0%	-2%	-7%	2%	-1%
COc1ccc(-c2nc(CN3CCN(c4ccccc4OC)CC3)c(C)o2)cc1	-3%	4%	7%	?	18µM*	-3%
SMILES	GRP78 ERSR act	Nrf2 activator	miR-21 reporter	A549 tox	Nrf2 inh	TSG101-PTAP inh
N#C/C(=C/c1ccc(N2CCCCC2)o1)C(=O)Nc1ccc(Cl)cc1	1%	3%	-49%	-15%	nt	20%
Cc1ccc(CNC(=O)C(=O)NCC2OCCN2S(=O)(=O)c2ccc3c(c2)OCCO3)cc1 (configuration not stated)	-2%	0%	0%	8%	10µM*	-19%
CC(=O)c1c(C)[nH]c(C(=O)OCc2ccccc2)c1C	6%	16%	-33%	4%	?	1%
CN(c1ccccc1)P(=O)(N(C)c1ccccc1)N(C)c1ccccc1	-2%	0%	?	?	16µM*	-5%
CCSC1=C(C#N)C(c2ccc(Cl)cc2)C2=C(CCCC2=O)N1 (configuration not stated)	-7%	0%	14%	?	21µM*	-5%
CNC[C@@H]1CC[C@@H](N)[C@@H](O[C@H]2[C@H](O)[C@@H](O[C@H]3OC[C@](C)(O)[C@H](NC)[C@H]3O)[C@H](N)C[C@@H]2N)O1	-4%	nt	nt	nt	nt	nt
Cc1nnc(NC(=O)c2ccc(S(=O)(=O)N3CCOCC3)cc2)s1	-4%	0%	5%	-2%	-12%	-2%
O=C1NC(=S)S/C1=C\c1cccc([N+](=O)[O-])c1	0%	4%	nt	?	18µM*	-6%
O=C(COC(=O)c1cc([N+](=O)[O-])ccc1NCCO)Nc1ccc2c(c1)OCO2	-3%	4%	-8%	?	10µM*	-5%
COC(=O)c1c(NC(=O)CN2C(=O)NC3(CCCCC3C)C2=O)sc2c1CCC2 (configuration not stated)	-4%	0%	nt	-14%	16µM*	-3%
Oc1ccc(C2=NNC(=NCc3ccc4c(c3)OCO4)SC2)c(O)c1	2%	3%	-17%	-3%	24%	0%
COc1ccc(CCNC(=O)CCc2c(C)nc3cc(-c4ccccc4OC)nn3c2C)c(OC)c1	-5%	0%	27%	-3%	23µM*	nt
COc1ccc(OC)c(C(=O)N(Cc2cc3cccc(C)c3nc2N2CCC(O)CC2)C2CC2)c1	-3%	nt	nt	nt	nt	nt
C=CCN(c1ccccc1)S(=O)(=O)c1cccc(C(=O)N2CC(C)CC(C)C2)c1 (configuration not stated)	-4%	5%	25%	?	21µM*	5%
CCOC(=O)c1sc(NC(=O)c2ccc(S(=O)(=O)N3CCOCC3)cc2)nc1-c1ccccc1	1%	1%	5%	-6%	21µM*	-3%
COc1ccc(CN2CCCC(c3nc(-c4ccncc4)ncc3-c3ccccc3C)C2)c(OC)c1 (configuration not stated)	-6%	nt	nt	nt	nt	nt
CN1/C(=C\C(=O)c2cccs2)Sc2ccccc21	-9%	4µM*	-15%	-28%	nt	-6%
